Assay results taken from paper doi:10.1101/2024.03.05.583629.

target: pT7_6His-AlfaTag-HOXD13 (human, UniProt P35453 263-343); assay: PADIT-seq; details: dsDNA, one strand shown
Sequence (P35453 263-343): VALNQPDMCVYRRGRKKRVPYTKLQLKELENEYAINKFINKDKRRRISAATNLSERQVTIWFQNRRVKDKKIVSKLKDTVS

Sequence	binding signal [log2FC]
CTCGAGGATATCAAGATCTGGCCTCGGCTGCGTAAAAGGAACCTCTAGCTAGCCGACTCACTATAGGGATAATCGCCCTGAGCAAAGACC	1.22 ± 0.0881
CTCGAGGATATCAAGATCTGGCCTCGGCATTTTACGAGGAACCTCTAGCTAGCCGACTCACTATAGGGATAATCGCCCTGAGCAAAGACC	3.41 ± 0.0937
CTCGAGGATATCAAGATCTGGCCTCGGCGTACTAAAAGGAACCTCTAGCTAGCCGACTCACTATAGGGATAATCGCCCTGAGCAAAGACC	0.47 ± 0.0814
